Screening results as filed in PubChem BioAssay.
Pf Dd2 growth: inhibitors of Plasmodium falciparum Dd2 growth. 2.3% of 94,000 active. AID 1159554. P. falciparum Dd2 growth, SYBR Green, 72 h; stronger effect = lower value. activity change, % at 10 µM; in the data active = activity change below about -80%; inconclusive = no clear call, values can overlap the other calls
C diff growth: inhibitors of Clostridium difficile growth | Clostridium difficile clinical isolate growth, OD600, 24 h; stronger effect = lower value | growth activity, negative = inhibition, % at 16 µg/mL (by protocol) | 0.25% of 86,000 active | AID 1259249;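 active = mean growth activity at or below -80% and every replicate also at or below -80%; inconclusive = mean at or below -80% but some replicate above -80%; inactive = mean growth activity above -80%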;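 also: 0% = DMSO wells and -100% = levofloxacin 16 µg/mL wells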
Starred values were filed as active, the others as inactive; ? = inconclusive; / = no result given; ! = not active in a repeat. Only some compounds are listed: those with a hit (about 2.3% of all), similar ones and a draw of the others.

SMILES	Pf Dd2 growth	C diff growth
C[C@H]1CN([C@@H](C)CO)C(=O)Cc2cc(NC(=O)CCC(F)(F)F)ccc2O[C@H]1CN(C)Cc1ccc(C(=O)O)cc1	7.0	-1.4
COc1cccc(CN(C)C[C@H]2OCc3ccccc3-c3c(n(C)c4ccccc34)C(=O)N([C@H](C)CO)C[C@H]2C)c1	-88.0*	18.7
C[C@@H]1CCCCO[C@@H](CN(C)S(=O)(=O)c2ccc(Cl)cc2)[C@@H](C)CN([C@H](C)CO)C(=O)c2cc(NC(=O)Nc3ccc4c(c3)OCO4)ccc2O1	-88.2*	12.6
COc1ccc(NC(=O)Nc2ccc3c(c2)[C@@H]2C[C@H](CC(=O)N[C@@H](C)c4ccccc4)O[C@H](CO)[C@@H]2O3)cc1	-87.0*	13.4
C[C@H](CO)N1C[C@H](C)[C@H](CN(C)C(=O)Nc2cccc3ccccc23)OCCCC[C@H](C)Oc2ccc(NS(=O)(=O)c3ccc(F)cc3)cc2C1=O	-30.9	-10.6
C[C@@H]1CN([C@H](C)CO)C(=O)Cc2cc(NC(=O)Cc3ccccc3)ccc2O[C@@H]1CN(C)Cc1ccc(C(=O)Nc2ccccc2N)cc1	-84.8*	4.0
C[C@H](CO)N1C[C@H](C)[C@@H](CN(C)Cc2cccc(C(=O)Nc3ccccc3N)c2)OCc2ccccc2-c2c(n(C)c3ccccc23)C1=O	-91.2*	-2.2
Cc1ccc(S(=O)(=O)N[C@@H]2C=C[C@@H](CC(=O)NCCCN(C)C)O[C@H]2CO)cc1	21.1	-1.1
C[C@H]1CN([C@@H](C)CO)C(=O)Cc2cc(NC(=O)NC3CCCCC3)ccc2O[C@H]1CN(C)C(=O)Nc1cccc2ccccc12	-9.3	-16.9
C[C@@H]1CN([C@H](C)CO)C(=O)c2ccccc2-c2ccccc2CO[C@H]1CN(C)C(=O)Nc1cccc(Cl)c1Cl	-93.7*	-6.7
C[C@H](CO)N1C[C@H](C)[C@@H](CN(C)Cc2ccc(C(F)(F)F)cc2)Oc2c(NS(=O)(=O)c3ccc(F)cc3)cccc2C1=O	-3.1	0.0
CO[C@H]1CN(C)C(=O)c2ccc(NC(=O)NC(C)C)cc2OC[C@H](C)N(Cc2ccccc2)C[C@H]1C	-46.6	/
C[C@@H]1CCCCO[C@H](CN(C)S(=O)(=O)c2cn(C)cn2)[C@H](C)CN([C@@H](C)CO)C(=O)c2cc(NC(=O)CCC(F)(F)F)ccc2O1	13.8	5.3
Cc1cccc(-c2ccc(C3[C@@H]4CN(Cc5cccnc5)C[C@H]3N4)cc2)c1 (some centres not stated)	-24.8	-1.4
Cc1noc(C)c1NC(=O)N[C@H]1CC[C@H](CCNC(=O)C2CC2)O[C@@H]1CO	-13.6	-5.6
C[C@@H]1CCCCO[C@H](CN(C)C(=O)Nc2cccc3ccccc23)[C@H](C)CN([C@H](C)CO)C(=O)c2cc(NC(=O)Cc3ccccc3)ccc2O1	-84.2*	-2.2
Cc1ccc(S(=O)(=O)Nc2ccc3c(c2)CC(=O)N([C@H](C)CO)C[C@H](C)[C@@H](CN(C)Cc2ccc(C(=O)Nc4ccccc4N)cc2)O3)cc1	-85.4*	0.4
COc1ccc(-c2ccc3n(c2=O)C[C@H]2[C@H](CO)[C@@H](C(=O)N(C)C)N(CC4CCCC4)[C@@H]32)cc1	/	-5.6
C/C=C/c1ccc2c(c1)[C@@H]1[C@@H](CCN1C(=O)c1cnccn1)[C@H](CO)N2	-2.9	-2.6
O=C(C[C@@H]1CC[C@H](NC(=O)Nc2ccccc2F)[C@H](CO)O1)NCc1ccc(F)cc1	29.6	-2.8
C[C@@H]1CN([C@H](C)CO)C(=O)Cc2cc(NC(=O)Nc3cccc4ccccc34)ccc2O[C@H]1CN(C)C(=O)Nc1ccc(C(F)(F)F)cc1	-10.6	4.0
C[C@H]1CN([C@@H](C)CO)C(=O)c2cc(NC(=O)CCCCCC(=O)Nc3ccccc3N)ccc2O[C@@H]1CN(C)C(=O)Nc1ccc(C(F)(F)F)cc1	0.0	7.7
C[C@H]1CN([C@@H](C)CO)C(=O)c2c(c3ccccc3n2C)-c2ccccc2CO[C@H]1CN(C)Cc1cccc(C(=O)O)c1	-31.9	-3.1
C[C@@H]1CN([C@@H](C)CO)C(=O)c2cc(NC(=O)c3ccncc3)ccc2O[C@@H]1CN(C)Cc1ccc(-c2ccccc2)cc1	-26.5	19.7
C[C@@H]1CN([C@@H](C)CO)C(=O)c2cccc(NC(=O)CCCCCC(=O)Nc3ccccc3N)c2O[C@H]1CN(C)CC1CCCCC1	-88.9*	-4.6
SMILES	Pf Dd2 growth	C diff growth
N#Cc1cccc(-c2ccc(C3[C@@H]4CN(C(=O)C5CC5)C[C@H]3N4)cc2)c1 (some centres not stated)	-90.2*!	-5.3
COc1ccccc1-c1ccc2c(c1)O[C@H](CN(C)S(=O)(=O)c1ccc(F)cc1)[C@@H](C)CN([C@@H](C)CO)S2(=O)=O	-67.9	2.9
C[C@@H]1CN([C@H](C)CO)C(=O)c2cc(NS(C)(=O)=O)ccc2O[C@@H](C)CCCCO[C@H]1CN(C)S(=O)(=O)c1ccccc1	8.7	-0.2
CC(C)C#Cc1ccc2c(c1)O[C@@H](CN(C)C(=O)C1CCCCC1)[C@@H](C)CN([C@H](C)CO)S2(=O)=O	-29.1	8.8
C[C@@H]1CN([C@H](C)CO)C(=O)c2c(c3ccccc3n2C)-c2ccccc2CO[C@@H]1CN(C)S(=O)(=O)c1ccccc1	-8.7	/
COc1ccc2c3c([nH]c2c1)[C@H](CO)N(Cc1ccccc1Cl)CC31CN(C(C)=O)C1	-90.4*	-1.6
CO[C@H]1CN(C)C(=O)c2ccc(NS(C)(=O)=O)cc2OC[C@@H](C)N(C(=O)C2CCCCC2)C[C@@H]1C	15.5	-1.1
O=C(NC1CCCC1)N1CC(=O)N2[C@H](CO)[C@H](c3ccc(-c4ccccc4)cc3)[C@@H]2C1	8.4	/
COC(=O)C[C@H]1C[C@H]2c3cc(NC(=O)Nc4ccc(F)cc4)ccc3O[C@H]2[C@H](CO)O1	-5.9	0.2
COCCNC(=O)C[C@@H]1C[C@H]2c3cc(NC(=O)Nc4ccccc4F)ccc3O[C@H]2[C@@H](CO)O1	12.9	-0.1
COCC(=O)N1CCC2(CC1)CN(Cc1cccc(Cl)c1)[C@H](CO)c1[nH]c3cc(OC)ccc3c12	-71.1	1.2
COc1ccc(C#Cc2cnc3c(c2)C(=O)N([C@H](C)CO)C[C@H](C)[C@H](CN(C)S(=O)(=O)c2cccc(F)c2)O3)cc1OC	-87.4*	17.0
CC(C)(O)C#Cc1cccc(-c2nc(C(=O)N[C@@H]3CCN(Cc4ccccc4)C3)cc3c2[C@@H](CCO)N(S(=O)C(C)(C)C)C3)c1 (some centres not stated)	-72.4	2.8
COc1ccc(CN2CC3(C2)CN(Cc2ccc4c(c2)OCO4)[C@@H](CO)c2[nH]c4cc(OC)ccc4c23)cc1	-83.9*	-11.8
COc1ccc2c3c([nH]c2c1)[C@H](CO)N(CC1CCOCC1)CC31CN(C(=O)C2CC2)C1	19.5	7.8
CC=Cc1ccc2n(c1=O)C[C@H]1[C@H](CO)[C@@H](C(=O)NC3CCC3)N(CCC)[C@@H]21 (mixture of isomers)	23.4	-2.7
C[C@@H]1CCCCO[C@H](CN(C)S(=O)(=O)c2ccccc2)[C@H](C)CN([C@@H](C)CO)C(=O)c2cc(NS(=O)(=O)c3ccc(F)cc3)ccc2O1	-31.6	-10.7
COc1ccc2c3c([nH]c2c1)[C@H](CO)N(Cc1ccc(F)cc1)CC31CCN(C(C)=O)CC1	-88.9*	4.5
COc1cccc(NC(=O)N(C)C[C@@H]2Oc3cc(C#Cc4ccccc4)ccc3S(=O)(=O)N([C@H](C)CO)C[C@@H]2C)c1	-90.3*	-12.7
COc1ccc(NC(=O)N(C)C[C@@H]2Oc3c(NC(=O)Nc4ccccc4)cccc3C(=O)N([C@H](C)CO)C[C@@H]2C)cc1	-16.8	5.8
CC(C)NC(=O)N1[C@H](C#N)[C@H](c2ccccc2-c2ccc(F)cc2)[C@@H]1CO	-89.8*	-2.4
CN1C(=O)c2cc(NC(=O)c3cccc(F)c3)ccc2OC[C@@H]2O[C@H](CC(=O)NCc3ccccc3)CC[C@@H]21	-17.4	-1.9
CC(C)C#Cc1cnc2c(c1)C(=O)N([C@H](C)CO)C[C@H](C)[C@@H](CN(C)C(=O)CN1CCOCC1)O2	33.2	-0.2
